HCT116 PTEN-null – growth suppression of PTEN-null HCT116, primary screen, cell-based, CellTiter-Glo; HCT116 PTEN-null viability, 60 h; active compounds read low; viability, % at 10 µM; hit rate 1.2% among 140,000; AID 827, 2007;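 active = viability at or below a set limit, 4 SD under the median of all tested compounds, cut at about 3.7% in these data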;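 note: PTEN knockout HCT116 line with beta catenin targeted HCT116 as companion control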
Insulin prom up – insulin promoter activators in MIN6 cells, imaging, high-content screening, mouse beta cells | MIN6 insulin promoter-GFP reporter; active compounds read high | z-score at 5 µM | hit rate 0.3% among 190,000 | AID 1625, 2009;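 active = z-score above 3 at 5 µM with at least 500 cells counted in the well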
Insulin prom inh – inhibitors of insulin promoter-driven GFP, primary screen, imaging, TRM-6 cells (human fetal islet line), eGFP reporter, cell count; reporter expression induced with tamoxifen; inhibition, % at 2 µM; hit rate 0.9% among 130,000;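 active = inhibition above the mean plus 3 SD, with well images judged a real hit on visual review, cut at about 60% in these data, passing the limit was not always enough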
bCat KO growth – primary screen for growth suppressors in beta-catenin knockout HCT116 cells (colon tumor, human); HCT116 beta-catenin knockout viability, CellTiter-Glo, 60 h; active compounds read low; viability, % at 10 µM; hit rate 1.5% among 140,000;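 active = viability at or under a set limit, the compound median less 4 SD, cut at about 6% in these data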;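 note: 0% = Hyamine 1622 control at 20 µM and 100% = untreated cell control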
Lmaj promast – Leishmania major promastigote growth inhibition, primary screen. inhibition, % at 10 µM. hit rate 9% among 200,000. Leishmania major promastigotes, resazurin fluorescence viability; in the data active = inhibition above about 50%;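 note: promastigotes grown with compound for 44 hours at 28 °C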
Autophagy mod – autophagy modulators in MEF cells, primary screen, imaging, high-content, MEF GFP-LC3 | calls only at 10 µM (by protocol) | hit rate 0.98% among 190,000 | AID 463193, 2010 | MEF GFP-LC3 puncta imaging; test concentration mostly 10 µM;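 active = percentage of spot-positive cells more than 3 SD above its plate mean, without a fluorescence outlier flag or 80% toxicity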;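 note: spot-positive cell cutoff set from DMSO-treated cells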
An asterisk follows results filed as active; i = inactive; . = no result given. Most compounds without a hit are left out; they make up all but 9.6% or so of the library.

SMILES | HCT116 PTEN-null | Insulin prom up | Insulin prom inh | bCat KO growth | Lmaj promast | Autophagy mod
COc1cccc(NC(=S)N2CCCN(Cc3ccc(F)cc3)C2)c1 | . | -0.36 | -12 | . | 87* | i
Cc1ccc(S(=O)(=O)c2cccc(S(=O)(=O)N3CCCC3)c2)cc1S(=O)(=O)N1CCCC1 | 42 | 3* | -26 | 31 | 13 | i
Cc1ccc(C)c(N2CCN(CC3CC=CCC3)CC2)c1 (centres undefined) | 79 | -0.88 | -42 | 84 | 87* | i
CCC(=O)/C=C1/Sc2ccccc2N1CC | 88 | . | -329 | 81 | 49 | i
CCOC(=O)COc1ccc2nsnc2c1 | 101 | -0.04 | . | 98 | -8 | i
O=S(=O)(c1ccc2c(c1)OCCO2)N1CCC(n2cnc3cc(F)ccc32)CC1 | 79 | -0.4 | . | 80 | 69* | i
Cc1ccc(C(=O)Nc2c(C)n(C)n(-c3ccccc3)c2=O)cc1 | . | 0.47 | -93 | . | -9 | i
CN(C)S(=O)(=O)c1cc(NC(=O)CSc2nn(-c3ccc(Cl)cc3)c(=S)s2)ccc1Cl | 7 | -0.05 | -23 | 7 | 93* | i
CCC(Sc1nc2cc(OC)c(OC)cc2c(=O)n1CCc1ccc(OC)c(OC)c1)C(=O)NCCOC (centres undefined) | . | -1.3 | 21 | . | 80* | i
CCCn1nnc(NC(=O)c2cc(Br)ccc2OC)n1 | 81 | 0.2 | 84* | 76 | 3 | i
CCc1ccc(C2=NN(C(C)=O)C(c3ccco3)C2)cc1 (centres undefined) | . | 1.2 | . | . | 4 | i
COc1ccc(N(C(C)=O)S(=O)(=O)c2cc(OC)ccc2OC)cc1 | 97 | -0.4 | 6 | 94 | 0 | i
CC1CC(C(F)F)n2nc(C(=O)O)cc2N1 (centres undefined) | 93 | . | 30 | 92 | -4 | i
COc1ccc(NC(=O)c2ccco2)cc1NC(=O)c1ccco1 | 90 | -0.03 | . | 91 | 5 | i
Cc1ccc(OCC(=O)Nc2cccc(S(=O)(=O)N3CCCCC3)c2)c([N+](=O)[O-])n1 | 88 | -0.49 | . | 84 | 14 | i
CC1=C(C(=O)Nc2cccc(F)c2)C(c2ccsc2)C2=C(CC(C)(C)CC2=O)N1 (centres undefined) | 13 | 0.26 | -83 | 15 | 28 | i
Cc1cccc(C)c1NC(=O)CN(C)CC(=O)Nc1ccccc1Br | 93 | -0.23 | -9 | 93 | -2 | i
CCN(CC)CCNC(=O)c1ccc(CS(=O)(=O)c2ccc(Br)cc2)o1 | 94 | -0.8 | . | 79 | 78* | .
OCC1(Cc2cccc(C(F)(F)F)c2)CCN(Cc2cc3ccccc3o2)CC1 | . | . | 13 | . | 84* | i
S=C(NC1CCCCC1)NC1CC2CCC(C1)N2Cc1ccccc1 (centres undefined) | . | . | 8 | . | 90* | i
Cc1ccc([N+](=O)[O-])cc1S(=O)(=O)NCCc1c(C)[nH]c2c(C)cccc12 | 99 | -0.04 | -44 | 97 | 66* | i
O=C1C(NS(=O)(=O)c2cccs2)=C(N2CCN(c3cccc(Cl)c3)CC2)C(=O)c2ccccc21 | 70 | -0.32 | -56 | 77 | 99* | i
Cc1cc(S(=O)(=O)Nc2ccc3c(c2)COC3=O)ccc1F | . | . | . | . | -3 | i
COc1ccc(OC)c(/C=C/C(=O)N(C)CC(=O)Nc2cc(C)ccc2C)c1 | 94 | 0.21 | . | 96 | 87* | i
O=C1c2ccccc2-c2nc3ncnn3c(-c3ccccc3)c21 | . | . | -3 | . | 2 | i
Cc1ccccc1Nc1c(-c2ccncc2)nc2ccc(Br)cn12 | 47 | 0.08 | 0 | 58 | 96* | i
O=C(CN1CCN(c2ccc(F)cc2)CC1)N1CCC(Cc2ccccc2)CC1 | 91 | -0.85 | 37 | 76 | 88* | i
O=C(COC(=O)CCSc1ccc(Cl)cc1)NCc1ccccc1 | 102 | 0.7 | -3 | 99 | 60* | i
CN1C(=O)/C(=N\OC(=O)c2cccc3ccccc23)c2ccccc21 | 89 | 0.32 | 7 | 94 | -6 | i
NS(=O)(=O)c1cccc(NC(=O)CSc2nn(-c3ccccc3)c(=S)s2)c1 | 94 | . | . | 98 | -2 | i

Compound activity (PubChem BioAssay)
